# Laboratory results reported in PubChem BioAssay (NCATS).
# Inconclusive results are not listed. Where a call stands in place of a potency, no number is given. Active and inactive are the calls of the source. Unless noted, the call rests on the fitted dose curve; in most records, active means well fitted curve in the direction sought with a large enough effect; inconclusive means small, poorly fitted or top-dose-only effect, or another doubt; inactive means no such curve, though single readings can be large; an effect the other way counts as inactive or inconclusive.
# Columns and labels:
# [1] = Cytometric Cell-Based qHTS for Inhibitors of the mTORC1 Signaling Pathway in MEF (Tsc2-/-, p53-/-) Cells (AID 2660);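 further: percent of cells above a phospho-rpS6 to PI ratio cutoff in each well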
# Procedure, shortened: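 Tsc2-/-, p53-/- MEFs (empty vector) exposed to compound 24 h at 37 C, fixed, stained with Alexa-488 anti-phospho-rpS6 Ser235/236 and propidium iodide. Acumen laser scanning; phospho-S6/PI ratio thresholded against 7.5 nM rapamycin, reported as % positive cells.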
# [2] = High Content Imaging Cell-Based qHTS for Inhibitors of the mTORC1 Signaling Pathway in MEF (Tsc2-/-, p53-/-) Cells (AID 2666); conditions: at 38.3 µM (top of the series);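 further: percent of cells scored positive for phospho-rpS6 Ser235/236 immunostaining by imaging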
# Procedure, shortened: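 Read-out: % positive cells per well, with thresholds from highest- and lowest-signal wells, based on phospho-rpS6 (Ser235/236) intensity normalized to Hoechst nuclear stain. Cells: Tsc2-/-, p53-/- MEFs carrying empty vector; compound 24 hrs, 37 degree Celsius.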
# [3] = High Content Imaging Cell-Based qHTS for Inhibitors of the mTORC1 Signaling Pathway in MEF Cells (AID 2667);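 further: Tsc2-/- p53-/- MEFs stably re-expressing wild-type Tsc2 exposed 24 h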
# Procedure, shortened: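 MEF (Tsc2-/-, p53-/-, WT Tsc2 re-expressed); cpd 24 h, 37 °C; PFA fix; Alexa-488 anti-p-rpS6 Ser235/236, PI, Hoechst; IN Cell imaging; Hoechst/Alexa-488 intensity ratio; % active cells, thresholds set from rapamycin and DMSO wells.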
# [4] = Cytometry Cell-Based qHTS for Inhibitors of the mTORC1 Signaling Pathway in MEF cells (AID 2668);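 further: Tsc2-/- p53-/- mouse embryonic fibroblasts stably re-expressing wild-type Tsc2; percent cells positive for phospho-rpS6 Ser235/236 relative to propidium iodide stain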
# Procedure, shortened: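 Pathway inhibition in WT Tsc2-rescued Tsc2-/-, p53-/- MEFs is measured as the Alexa-488 phospho-rpS6 to propidium iodide intensity ratio after 24 hrs of compound at 37 degree Celsius. PI-stained cell number gives viability.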
# [5] = molecular target: Ubiquitin carboxyl-terminal hydrolase 2 (Homo sapiens) (UniProt O75604); test: qHTS Validation Assay for Inhibitors of Ubiquitin-specific Protease USP2a Using CHOP2 as the Reporter (AID 463106)
# Procedure, shortened: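 USP2 core (10nM final) was preincubated with compound for 30min at RT in 20mM Tris-HCl pH 8.0, 2mM CaCl2, 2mM beta-mercaptoethanol, 0.05% CHAPS. Ub-CHOP2 and reporter substrate (25nM each) were added, and fluorescence (Ex 485/Em 531nm) was read after 60min.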
# [6] = molecular target: Tumor susceptibility gene 101 protein (Homo sapiens) (UniProt Q99816); test: qHTS Validation Assay for Iinhibitors of HIV-1 Budding by Blocking the Interaction of PTAP/TSG101 (AID 485342; calls by dose curve)
# Procedure, shortened: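 Fluorescence anisotropy measured PTAP-Tsg101 interaction. Final concentrations were 10 uM protein domain and 50 nM labeled peptide, equilibrated 20 min at room temperature.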
# [7] = molecular target: Beta-2 adrenergic receptor (Homo sapiens) (UniProt P07550); test: qHTS validation assay of beta-arrestin-biased ligands of beta2-adrenergic receptor (AID 485366)
# Procedure, shortened: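 Tango cells expressing recombinant beta2-AR and beta-arrestin with tTA-driven luciferase, in DMEM with 1% FBS. Compounds were titrated up to 46 microM for 18 hr at 37 degrees C. Luminescence was read 15 min after substrate; curves were fitted and class-assigned.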
# [8] = molecular target: ATP-dependent 6-phosphofructokinase (Trypanosoma brucei brucei) (UniProt O15648); test: qHTS Validation Assay to Find Inhibitors of T. brucei phosphofructokinase (AID 485368)
# Procedure, shortened: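 Activity was read as ADP production by luminescence (ADP-Glo) after 45 min at room temperature. The enzyme was 1.25nM PFK in 0.1M TEA pH 8.0 with 0.5 mM F6P, 0.1mM ATP and 5 mM MgCl2. Compounds were titrated up to 57 uM and % activity normalized to no-enzyme and full-enzyme controls.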
# [9] = molecular target: Thioredoxin reductase 1, cytoplasmic (Rattus norvegicus) (UniProt O89049); test: qHTS Assay for Substrates of Mammalian Selenoprotein Thioredoxin Reductase 1 (TrxR1) (AID 488772);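 further: NADPH fluorescence in the first read after selenite addition and not the 8 min delta; a drop in NADPH fluorescence below the no-compound background marks a TrxR1 substrate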
# Procedure, shortened: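 Quantitative HTS in Tris-HCl buffer at pH 7.5 with EDTA and Tween-20, using rat TrxR1, 400 uM NADPH and 400 uM selenite (final). A fall in initial NADPH fluorescence relative to background marked substrate behaviour.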
# [10] = molecular target: Thioredoxin reductase 1, cytoplasmic (Rattus norvegicus) (UniProt O89049); test: qHTS Assay for Inhibitors of Mammalian Selenoprotein Thioredoxin Reductase 1 (TrxR1) (AID 488773); conditions: Potency: inhibition;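 further: drop in NADPH fluorescence over an 8 min run after selenite addition; nearly all actives have a fitted effect of over 40% in size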
# Procedure, shortened: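 Steps: enzyme (90 nM) plus NADPH (400 uM final), 5 min at ~22 deg C; compound added, 15 min; selenite (400 uM final) added; fluorescence followed for 8 min. Concentration-response curves derived from the normalized delta values.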
# [11] = molecular target: Flap endonuclease 1 (Homo sapiens) (UniProt P39748); test: qHTS Validation Assay for the Inhibitors of Human Flap endonuclease 1 (FEN1) (AID 488816)
# Procedure, shortened: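 FEN1, dispensed as a 10 nM reagent, was preincubated with pin-transferred compounds for 15 min at room temperature before substrate was added (50 nM final). Plates were read at 0 and 15 min, and a four-parameter Hill equation was fitted to the concentration-response data.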
# [12] = molecular target: M-phase phosphoprotein 8 (Homo sapiens) (UniProt Q99549); test: qHTS Validation Assay for Inhibitors for MPP8 Chromodomain Interactions with Methylated Histone Tails (AID 488949);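 further: AlphaScreen signal from MPP8 chromodomain bound to biotinylated H3K9me3 peptide; top concentration of the series differs between compounds; nearly all actives have a fitted effect of over 55% in size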
# Procedure, shortened: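 Disruption of the preformed MPP8–trimethyl-H3K9 peptide complex (both 50 nM, 30 min, RT) is measured after 30 min compound exposure, using AlphaScreen proximity beads; aurintricarboxylic acid titration serves as plate control.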
# [13] = molecular target: Methanococcus maripaludis chaperonin (MmCpn) (UniProt Q6LX38); test: High-Throughput Screening for Modulators of Cytosolic Chaperonin Activity: MmCpn Primary Screen (AID 488978);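 further: 50 nM MmCpn enzyme hydrolysing 30 µM ATP at 37 °C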
# Procedure, shortened: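 Measures ATPase turnover of the M. maripaludis chaperonin (50 nM final) against 30 uM ATP over 10 min at 37C, with compound added 5 min beforehand at room temperature. ADP is quantified by HTRF immunodetection.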
# [14] = molecular target: D(1A) dopamine receptor (Homo sapiens) (UniProt P21728); test: HTS Assay for Allosteric Agonists of the Human D1 Dopamine Receptor: Primary Screen for Agonists (AID 488981)
# Procedure, shortened: (§1)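 Tetracycline-induced HEK293 T-REx cells force-coupled to calcium signalling were incubated overnight at 30 C and dye-loaded at room temperature. Calcium flux over 180 s after compound addition flagged agonists; a further 180 s read after EC20 dopamine flagged potentiators.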
# [15] = molecular target: D(1A) dopamine receptor (Homo sapiens) (UniProt P21728); test: HTS Assay for Allosteric Agonists of the Human D1 Dopamine Receptor: Primary Screen for Potentiators (AID 488982)
# Procedure, shortened: as §1
# [16] = molecular target: D(1A) dopamine receptor (Homo sapiens) (UniProt P21728); test: HTS Assay for Allosteric Agonists of the Human D1 Dopamine Receptor: Primary Screen for Antagonists (AID 488983);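 further: calcium flux response to an EC80 dopamine challenge measured with no-wash dye; nearly all actives have a fitted effect of over 65% in size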
# Procedure, shortened: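 Cells are induced with tetracycline and incubated overnight at 30 C, then loaded with calcium dye for 30 to 90 minutes at room temperature. Compound addition is followed by a 180 s read, then an EC80 dopamine addition and another 180 s read.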
# [17] = Nrf2 qHTS screen for inhibitors: Validation (AID 493153; active means well fitted inhibition curve with a large enough effect in the main read-out, with a control signal flat, not every such curve was filed as active); conditions: viability change: measured here: cytotoxicity max response
# Procedure, shortened: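 Luminescence from an ARE-firefly luciferase reporter in A549 cells gives Nrf2 inhibition; an earlier CellTiter-Fluor fluorescent read flags cytotoxicity. Cells in 5% FBS OPTI-MEM received compound dilution series for 18-24 h at 37°C.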
# [18] = qHTS for Inhibitors of Cell Surface uPA Generation: Validation Assay (AID 493164)
# Procedure, shortened: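 RAW 264.7 cells (4000/well) were plated overnight, then exposed for 18 h at 37 C, 5% CO2 to compounds in a 7-point 1:5 titration (2.45 nM–38.3 uM final). Intracellular ATP was read by ATP-Lite luminescence.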
# [19] = molecular target: Peptidyl-prolyl cis-trans isomerase NIMA-interacting 1 (Homo sapiens) (UniProt Q13526); test: qHTS Validation Assay to Find Inhibitors of Pin1 (AID 504536; active means well fitted inhibition curve with a large enough effect in the polarisation, with a control signal flat, not every such curve was filed as active; the % refers to the polarisation)
# Procedure, shortened: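 Fluorescence polarization competition: compounds (titration) displace HiFluor-488-labeled Pin1-1b peptide from Pin1 (0.3 uM final) in pH 7.5 HEPES buffer with DTT, 10 min at room temperature; %Activity normalized to no-enzyme wells, curves fitted.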
# [20] = molecular target: Phosphoglycerate kinase, glycosomal (Trypanosoma brucei brucei) (UniProt P07378); test: qHTS Validation Assay to Find Inhibitors of Phosphoglycerate Kinase (AID 504547)
# Procedure, shortened: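 Substrate/PGK mix plus compound; reaction started with GAPDH (100nM final) to form 1,3-BPG; 60 min RT; Kinase-Glo Plus 10 min; luminescence. TEA 100mM pH 7.6, MgCl2 5mM, Tween-20 0.01%.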
# [21] = molecular target: phosphoglycerate mutase (Leishmania major) (UniProt Q4Q090); test: qHTS Validation Assay to Find Inhibitors of Phosphoglycerate Mutase (AID 504548)
# Procedure, shortened: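 Lm PGAM at 1.25 nM final with substrate in 100 mM TEA pH 7.6, 5 mM MgCl2, 0.01% Tween-20; 45 min at room temperature. Kinase-GloPlus added, 10 min, end-point luminescence read.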
# [22] = molecular target: Ubiquitin carboxyl-terminal hydrolase 1 (Homo sapiens) (UniProt O94782); test: Inhibitors of USP1/UAF1: Pilot qHTS (AID 504865);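 further: rhodamine fluorescence freed from ubiquitin-rhodamine substrate followed over time; top concentration of the series differs between compounds; nearly all actives have a fitted effect of over 35% in size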
# Procedure, shortened: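 Kinetic fluorescence assay: 1nM USP1/UAF1, 15 min compound preincubation, then 150nM Ub-Rho; 480/540 nm.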
# [23] = qHTS for Inhibitors of ATXN expression: Validation of Cytotoxic Assay (AID 588349)
# Procedure, shortened: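 Read-out: ATP-based luminescence (CellTiter Glo) reflecting viability of HEK293 cells after 72 hr incubation at 37 degrees C with a concentration series of each compound.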
# [24] = qHTS for Inhibitors of ATXN expression: Validation (AID 588378); further: nearly all actives have a fitted effect of over 75% in size
# Procedure, shortened: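 Validation of ATXN2 expression inhibitors uses a cell-based luciferase fusion reporter in HEK293 cells, with 24 h compound exposure and paired viability (fluorescence) and reporter (luminescence) end-point reads.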
# [25] = molecular target: Glutaminase kidney isoform, mitochondrial (Homo sapiens) (UniProt O94925); test: qHTS for Inhibitors of Glutaminase (GLS): LOPAC Validation (AID 624146);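 further: glutamate product detected by oxidase and peroxidase coupled Amplex red fluorescence gain; nearly all actives have a fitted effect of over 60% in size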
# Procedure, shortened: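 Coupled fluorescence readout: glutamate oxidase/HRP/Amplex Red detect glutamate formed by hKGA from L-glutamine (1 mM solution added). Buffer 45 mM KH2PO4 pH 8.2, 0.02% Tween-20; reads at t0 and 30 min RT.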
# [26] = qHTS of Trypanosoma Brucei Inhibitors: LOPAC Validation (AID 624147)
# Procedure, shortened: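 Quantitative HTS: titrated library compounds versus trypanosomal pyruvate kinase in TEA buffer (pH 7.2) containing KCl, MgCl2, BSA and Tween-20. Reactions were initiated with ADP, 130 uM final. Kinase-Glo Plus luminescence was read after 45 min at RT.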
# [27] = molecular target: Glucagon-like peptide 1 receptor (Homo sapiens) (UniProt P43220); test: qHTS of GLP-1 Receptor Agonists: LOPAC Validation (AID 624148);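 further: higher luminescence signal means agonism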
# Procedure, shortened: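 HEK293 cells stably co-expressing a cAMP-responsive luciferase reporter and a hypersensitive GLP-1R were plated 12 h at 37 °C and exposed to compounds for 4-6 hr at 37 °C, 5% CO2. Luminescence was read 12 min after adding detection reagent.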
# [28] = qHTS of Nrf2 Activators: LOPAC Validation (AID 624149)
# Procedure, shortened: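 Luminescence read-out of ARE-luciferase activation: AREc32_Fluc cells treated with compounds for 24 hr at 37 deg C, then lysed with Steady-Glo for 30 min at room temperature before reading.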
# [29] = HTS Assay for Allosteric Antagonists of the Human D2 Dopamine Receptor: Hit Validation in HTRF (AID 624455);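 further: stable D1 dopamine receptor cell line scored for blocking the D1 response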
# Procedure, shortened: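 First, antagonism was screened by calcium flux in a force-coupled, inducible Hek293 Trex D2 line challenged with EC80 dopamine. Hits then went into an HTRF assay in cells stably expressing D1, testing inhibition of the D1 response.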
# D(1A) dopamine receptor (Homo sapiens), sequence (P21728 whole entry, looked up): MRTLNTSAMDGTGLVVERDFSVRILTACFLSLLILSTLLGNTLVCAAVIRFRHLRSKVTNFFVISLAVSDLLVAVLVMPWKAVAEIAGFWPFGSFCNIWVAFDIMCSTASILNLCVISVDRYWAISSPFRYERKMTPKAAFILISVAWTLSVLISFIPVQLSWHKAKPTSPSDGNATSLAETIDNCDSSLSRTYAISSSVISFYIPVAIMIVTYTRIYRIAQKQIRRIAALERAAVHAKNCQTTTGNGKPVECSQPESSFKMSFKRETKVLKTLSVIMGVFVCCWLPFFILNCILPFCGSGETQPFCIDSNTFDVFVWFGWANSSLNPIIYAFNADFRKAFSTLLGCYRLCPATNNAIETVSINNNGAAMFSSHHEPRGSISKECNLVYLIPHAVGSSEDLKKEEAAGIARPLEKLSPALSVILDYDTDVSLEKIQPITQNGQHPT
# Thioredoxin reductase 1, cytoplasmic (Rattus norvegicus), sequence (O89049 whole entry, looked up): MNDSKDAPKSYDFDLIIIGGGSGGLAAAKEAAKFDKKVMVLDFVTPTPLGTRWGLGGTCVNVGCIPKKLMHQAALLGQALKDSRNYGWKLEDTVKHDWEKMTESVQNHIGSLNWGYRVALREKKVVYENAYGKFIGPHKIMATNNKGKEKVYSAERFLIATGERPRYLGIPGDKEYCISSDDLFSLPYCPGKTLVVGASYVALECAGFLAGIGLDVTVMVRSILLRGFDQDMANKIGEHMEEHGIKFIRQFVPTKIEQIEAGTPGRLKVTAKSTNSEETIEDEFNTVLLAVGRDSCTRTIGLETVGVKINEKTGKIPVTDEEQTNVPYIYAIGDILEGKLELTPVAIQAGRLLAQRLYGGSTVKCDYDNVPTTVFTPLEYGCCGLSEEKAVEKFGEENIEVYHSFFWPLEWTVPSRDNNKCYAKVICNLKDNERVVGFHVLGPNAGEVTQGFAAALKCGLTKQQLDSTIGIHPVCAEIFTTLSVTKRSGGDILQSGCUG
# M-phase phosphoprotein 8 (Homo sapiens), sequence (Q99549 whole entry, looked up): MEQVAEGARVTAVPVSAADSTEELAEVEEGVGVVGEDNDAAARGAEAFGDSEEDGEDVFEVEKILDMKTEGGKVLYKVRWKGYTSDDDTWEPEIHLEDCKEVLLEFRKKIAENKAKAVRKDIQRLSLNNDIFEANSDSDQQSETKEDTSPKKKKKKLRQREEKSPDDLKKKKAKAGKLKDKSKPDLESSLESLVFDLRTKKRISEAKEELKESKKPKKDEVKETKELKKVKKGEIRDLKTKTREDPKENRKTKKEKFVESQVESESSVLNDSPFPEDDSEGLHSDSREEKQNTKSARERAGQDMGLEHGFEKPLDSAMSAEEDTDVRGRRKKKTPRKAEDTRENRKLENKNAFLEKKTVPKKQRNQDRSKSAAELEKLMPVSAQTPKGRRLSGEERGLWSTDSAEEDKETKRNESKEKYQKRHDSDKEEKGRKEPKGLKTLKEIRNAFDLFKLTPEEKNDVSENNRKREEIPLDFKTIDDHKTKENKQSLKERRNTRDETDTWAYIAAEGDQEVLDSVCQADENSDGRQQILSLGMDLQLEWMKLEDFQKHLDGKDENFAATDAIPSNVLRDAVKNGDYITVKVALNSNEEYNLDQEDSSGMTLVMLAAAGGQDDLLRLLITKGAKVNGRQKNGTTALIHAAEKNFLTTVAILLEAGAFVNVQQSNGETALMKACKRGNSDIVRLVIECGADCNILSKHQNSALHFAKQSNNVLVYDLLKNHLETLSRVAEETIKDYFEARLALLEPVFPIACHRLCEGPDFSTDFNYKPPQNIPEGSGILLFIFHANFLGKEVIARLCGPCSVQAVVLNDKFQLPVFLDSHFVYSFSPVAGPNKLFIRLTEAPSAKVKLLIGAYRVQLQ
# Phosphoglycerate kinase, glycosomal (Trypanosoma brucei brucei), sequence (P07378 whole entry, looked up): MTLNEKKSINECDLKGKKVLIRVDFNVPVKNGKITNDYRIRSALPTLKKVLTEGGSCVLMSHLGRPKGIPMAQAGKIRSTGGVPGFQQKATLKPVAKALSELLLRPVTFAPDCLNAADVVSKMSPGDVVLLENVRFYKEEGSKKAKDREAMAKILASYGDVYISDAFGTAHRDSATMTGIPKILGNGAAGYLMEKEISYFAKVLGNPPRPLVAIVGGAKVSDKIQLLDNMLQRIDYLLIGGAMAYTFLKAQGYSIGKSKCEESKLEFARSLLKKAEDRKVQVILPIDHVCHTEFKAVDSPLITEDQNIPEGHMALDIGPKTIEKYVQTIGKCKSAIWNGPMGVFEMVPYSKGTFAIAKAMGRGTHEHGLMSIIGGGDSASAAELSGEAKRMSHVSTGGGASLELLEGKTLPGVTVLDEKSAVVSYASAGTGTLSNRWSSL
# phosphoglycerate mutase (Leishmania major), sequence (Q4Q090 1-553): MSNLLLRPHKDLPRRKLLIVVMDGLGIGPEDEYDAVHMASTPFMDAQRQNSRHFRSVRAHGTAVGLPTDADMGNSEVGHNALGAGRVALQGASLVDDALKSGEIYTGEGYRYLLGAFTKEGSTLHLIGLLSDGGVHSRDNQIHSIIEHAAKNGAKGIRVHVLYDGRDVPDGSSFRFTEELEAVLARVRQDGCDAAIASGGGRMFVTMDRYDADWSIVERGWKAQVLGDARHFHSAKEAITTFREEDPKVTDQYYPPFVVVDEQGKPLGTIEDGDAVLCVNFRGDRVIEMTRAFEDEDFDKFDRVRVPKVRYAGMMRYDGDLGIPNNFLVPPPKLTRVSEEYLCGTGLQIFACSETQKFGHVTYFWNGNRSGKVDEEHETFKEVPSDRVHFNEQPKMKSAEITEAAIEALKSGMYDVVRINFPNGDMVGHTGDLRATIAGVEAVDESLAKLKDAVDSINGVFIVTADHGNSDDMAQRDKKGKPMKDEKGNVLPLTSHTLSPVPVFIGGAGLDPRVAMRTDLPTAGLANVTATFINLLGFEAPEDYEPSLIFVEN
# Tumor susceptibility gene 101 protein (Homo sapiens), sequence (Q99816 whole entry, looked up, the tested form may be a part): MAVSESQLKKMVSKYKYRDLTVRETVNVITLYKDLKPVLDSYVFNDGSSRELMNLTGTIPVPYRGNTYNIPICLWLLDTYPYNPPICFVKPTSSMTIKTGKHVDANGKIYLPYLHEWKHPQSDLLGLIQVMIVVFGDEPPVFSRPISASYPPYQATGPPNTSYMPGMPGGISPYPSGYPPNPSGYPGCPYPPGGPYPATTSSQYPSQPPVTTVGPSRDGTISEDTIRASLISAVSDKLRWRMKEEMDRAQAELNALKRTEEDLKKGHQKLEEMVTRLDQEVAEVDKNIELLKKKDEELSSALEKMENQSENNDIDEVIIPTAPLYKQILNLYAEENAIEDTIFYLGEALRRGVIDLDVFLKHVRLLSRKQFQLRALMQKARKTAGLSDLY
# Methanococcus maripaludis chaperonin (MmCpn), sequence (Q6LX38 1-543): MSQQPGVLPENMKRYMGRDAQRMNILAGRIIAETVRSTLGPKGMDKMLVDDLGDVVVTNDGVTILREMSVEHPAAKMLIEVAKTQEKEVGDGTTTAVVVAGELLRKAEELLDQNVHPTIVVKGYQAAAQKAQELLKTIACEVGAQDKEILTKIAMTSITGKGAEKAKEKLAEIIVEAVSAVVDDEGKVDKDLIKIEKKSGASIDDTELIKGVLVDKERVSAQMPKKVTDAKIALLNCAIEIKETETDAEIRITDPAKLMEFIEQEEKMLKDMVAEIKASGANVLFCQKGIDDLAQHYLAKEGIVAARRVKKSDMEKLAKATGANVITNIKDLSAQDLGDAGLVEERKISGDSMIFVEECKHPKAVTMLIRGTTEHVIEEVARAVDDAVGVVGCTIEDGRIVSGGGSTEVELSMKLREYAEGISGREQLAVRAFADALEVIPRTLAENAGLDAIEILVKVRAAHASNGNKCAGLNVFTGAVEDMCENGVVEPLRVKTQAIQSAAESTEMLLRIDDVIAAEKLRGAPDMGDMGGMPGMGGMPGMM
# Glucagon-like peptide 1 receptor (Homo sapiens), sequence (P43220 whole entry, looked up): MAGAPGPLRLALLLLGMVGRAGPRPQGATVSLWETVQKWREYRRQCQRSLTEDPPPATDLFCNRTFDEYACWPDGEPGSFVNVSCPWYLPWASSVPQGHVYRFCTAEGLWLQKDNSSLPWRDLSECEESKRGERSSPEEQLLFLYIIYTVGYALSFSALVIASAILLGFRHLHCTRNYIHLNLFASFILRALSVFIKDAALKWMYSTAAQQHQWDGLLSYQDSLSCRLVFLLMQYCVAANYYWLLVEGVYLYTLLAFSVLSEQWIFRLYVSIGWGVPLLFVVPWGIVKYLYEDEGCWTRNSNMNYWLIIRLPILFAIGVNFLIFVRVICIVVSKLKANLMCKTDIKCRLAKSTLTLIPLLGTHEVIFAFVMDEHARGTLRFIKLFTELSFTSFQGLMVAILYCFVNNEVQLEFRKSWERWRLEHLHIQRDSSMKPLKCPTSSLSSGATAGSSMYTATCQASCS
# Beta-2 adrenergic receptor (Homo sapiens), sequence (P07550 whole entry, looked up): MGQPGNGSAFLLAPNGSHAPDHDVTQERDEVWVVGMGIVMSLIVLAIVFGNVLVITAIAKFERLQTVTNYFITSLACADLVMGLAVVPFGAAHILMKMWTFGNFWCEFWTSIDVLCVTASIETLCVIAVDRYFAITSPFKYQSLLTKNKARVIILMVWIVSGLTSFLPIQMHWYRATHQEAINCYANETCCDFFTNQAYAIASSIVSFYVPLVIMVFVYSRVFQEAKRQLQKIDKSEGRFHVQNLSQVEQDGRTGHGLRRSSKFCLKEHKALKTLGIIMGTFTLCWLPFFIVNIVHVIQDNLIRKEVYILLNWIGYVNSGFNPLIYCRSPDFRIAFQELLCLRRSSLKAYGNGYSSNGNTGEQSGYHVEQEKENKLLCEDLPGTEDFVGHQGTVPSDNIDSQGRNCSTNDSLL
# Flap endonuclease 1 (Homo sapiens), sequence (P39748 whole entry, looked up): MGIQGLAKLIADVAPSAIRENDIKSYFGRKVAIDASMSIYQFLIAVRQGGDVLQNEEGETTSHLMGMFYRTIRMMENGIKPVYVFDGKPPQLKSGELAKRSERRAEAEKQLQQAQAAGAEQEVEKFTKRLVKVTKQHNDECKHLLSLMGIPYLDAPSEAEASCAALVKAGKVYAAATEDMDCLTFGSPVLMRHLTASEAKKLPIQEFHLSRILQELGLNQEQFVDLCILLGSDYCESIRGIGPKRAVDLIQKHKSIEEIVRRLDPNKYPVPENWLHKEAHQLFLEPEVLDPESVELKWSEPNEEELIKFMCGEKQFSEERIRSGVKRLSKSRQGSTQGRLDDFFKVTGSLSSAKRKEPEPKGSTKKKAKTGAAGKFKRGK
compound,measurement,setting,value
C[C@H](Cc1ccccc1)Nc1ncnc2c1ncn2[C@@H]1O[C@H](CO)[C@@H](O)[C@H]1O,outcome,[1],inactive
same,outcome,[2],inactive
same,Potency,[3],inactive
same,Potency,[4],inactive
same,Potency,[5],inactive
same,outcome,[6],inactive
same,outcome,[7],inactive
same,Potency,[8],inactive
same,outcome,[9],inactive
same,Potency,[10],inactive
same,Potency,[11],inactive
same,Potency,[12],inactive
same,outcome,[13],inactive
same,outcome,[14],inactive
same,outcome,[15],inactive
same,outcome,[16],inactive
same,outcome,[17],inactive
same,viability change,[17],6.66%
same,outcome,[18],inactive
same,Potency,[19],inactive
same,Potency,[20],inactive
same,outcome,[21],inactive
same,Potency,[22],inactive
same,Potency,[23],inactive
same,Potency,[24],inactive
same,Potency,[25],inactive
same,outcome,[26],inactive
same,outcome,[27],inactive
same,outcome,[28],inactive
same,outcome,[29],inactive
